# From PubChem BioAssay (NCI)
# Compounds without any hit were thinned out: in the full panel of roughly 83,000, 20% have a hit.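 Single-concentration screen, 48 h exposure, 96-well plates. Endpoint: percent growth. Below 10 = active.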 A number with no mark means an inactive call. The source made the active and inactive calls.
# Key:
# Assay in all cases: NCI-60 one-dose screen, 48 h (100 = growth as untreated, 0 = no growth, -100 = all killed)
# Settings in all cases: 10 µM unless noted
# [1] = tested on: T-47D breast
# [2] = tested on: BT-549 breast
# [3] = tested on: MDA-MB-435 melanoma
# [4] = tested on: SW-620 colon
# [5] = tested on: MCF7 breast
# [6] = tested on: HCT-116 colon
# [7] = tested on: HCC-2998 colon
# [8] = tested on: KM12 colon
SMILES,growth [1],growth [2],growth [3],growth [4],growth [5],growth [6],growth [7],growth [8]
COC(=O)C1CCCN1C(=O)[C@@H]1CCCN1C(=O)[C@H](Cc1c[nH]c2ccccc12)NC(=S)Nc1cc(C(F)(F)F)cc(C(F)(F)F)c1 (stereo partly drawn),49.8%,70.3%,45%,69.9%,38.8%,37.3%,15%,25.2%
O=C(CSc1nc2ccccc2[nH]1)c1ccc(N2CCOCC2)cc1,94.1%,93%,100%,94.5%,92.2%,94.3%,98.3%,104%
CN(C)CCOC(=O)Nc1ccccc1Cl,112%,99.3%,105%,109%,103%,103%,111%,112%
CCCCCCCCC(C)OC(=O)c1nn(C(C)=O)c2ccccc12 (stereo not drawn),88.6%,95.4%,101%,103%,90.1%,97%,98%,103%
O=C1/C(=C/c2ccccc2)CN(C(=O)CCN2CCC(=NO)CC2)C/C1=C\c1ccccc1,-2.11% (active),2.46% (active),-58.1% (active),-52% (active),-21.5% (active),-68.7% (active),-65.5% (active),-63.1% (active)
O=C(NCc1cn(Cc2cccc(Oc3ccccc3)c2)nn1)c1cccnc1Nc1ccc(F)cc1,83.1%,86.6%,-11.7% (active),44.7%,24%,32.8%,62.7%,34.4%
NC(=S)N/N=C(/CCN1CCCC1)CC(C1=C(O)C2=CCCCC2OC1=O)c1ccccc1 (stereo not drawn),47%,90.9%,90.7%,69%,14.9%,9.46% (active),102%,102%
CNc1ccc(Br)c2c1C(=O)c1ccccc1C2=O,97.1%,104%,108%,107%,72.4%,96.6%,109%,107%
COc1ccc2[nH]c(C(=O)OCc3ccc4c(Cl)cc(Cl)c(O)c4n3)cc2c1,-65.9% (active),-88.3% (active),-85% (active),-68.2% (active),-21.3% (active),-92.3% (active),-39.7% (active),-31% (active)
Cc1cccc(/C=N/Nc2cc(C)c3cccc(C)c3n2)n1,83%,91.4%,96.3%,94.7%,48.4%,65.1%,108%,97.5%
CN1CCN(Cc2ccc(NC(=O)c3nc4ccc5[nH]ncc5c4c4c3CCC4)cc2C(F)(F)F)CC1,-26.4% (active),91.6%,-91.4% (active),-56.2% (active),-29.7% (active),-94.2% (active),-10.5% (active),-79.8% (active)
CCN1CCN(CC(=O)N2c3cccc4cccc(c34)N(C(=O)CN3CCN(CC)CC3)C2c2cn(-c3ccccc3)nc2-c2cccc([N+](=O)[O-])c2)CC1,-70.7% (active),80.7%,-75.7% (active),-43.6% (active),-29% (active),-54.9% (active),-49.1% (active),23.4%
NC(N)=Nc1nc2ccccc2o1,98.3%,89.9%,122%,95.7%,96.8%,95.5%,82.5%,95.9%
CCc1ccc(-c2ccc(=O)n(-c3ccc(S(N)(=O)=O)cc3)n2)cc1,33.4%,7.69% (active),-17.8% (active),7.19% (active),30.2%,16.8%,53.9%,13.6%
COc1ccc(C2C=C(c3ccc(Cl)cc3)N=C3SC=C(C)N32)c(Br)c1 (stereo not drawn),39.3%,19.7%,9.2% (active),24.2%,10.2%,16%,,
COc1ccc2c(c1)cn1c3ccc(OC)cc3[nH]c(=O)c21,-32.2% (active),-0.958% (active),-80% (active),-38.9% (active),-47.5% (active),-75.8% (active),-68.5% (active),-61.7% (active)

SMILES,growth [1],growth [2],growth [3],growth [4],growth [5],growth [6],growth [7],growth [8]
O=C1/C(=C/c2ccc([N+](=O)[O-])cc2)CN(C(=O)CCN2CCC(=NO)CC2)C/C1=C\c1ccc([N+](=O)[O-])cc1,10.1%,-40.7% (active),-52.1% (active),-53.2% (active),-55.4% (active),-67.4% (active),-72.2% (active),-55.3% (active)
COc1ccc(-c2c(N)n[nH]c2-c2cc(OC)c3c(c2)OCCO3)cc1,66.1%,74.4%,-24.1% (active),48%,57.6%,57.2%,75%,40.4%
COc1ccc(/C(C#N)=C/c2cc(OC)c(OC)c(OC)c2)cc1,44.1%,40.7%,-48.8% (active),26.3%,18.6%,20.2%,72%,29.3%
CN1C(=O)N(C)C2C1NN=c1s/c(=C\c3cccnc3)c(=O)n12 (stereo not drawn),91.2%,79.9%,8.5% (active),59.1%,51.6%,75.9%,92.2%,53.8%
NC(=O)CCCN1C/C(=C\c2ccccc2)C(=O)c2ccccc21,83.2%,93.7%,101%,97.6%,96.7%,101%,93.8%,101%
O=C(c1ccccc1)C1OC1c1ccc([N+](=O)[O-])cc1 (stereo not drawn),52.6%,68.5%,39%,9.23% (active),64.1%,13.7%,115%,62.6%
C=C1CCC2C3(C)COC(c4ccc(N(C)C)cc4)OC3CCC2(C)C1C/C=C1/C(=O)OCC1O (stereo not drawn),52.1%,46.4%,7.31% (active),26%,29.5%,21.6%,112%,54.6%
Cc1ccc(S(=O)(=O)n2cc(C(=O)C(=O)Nc3ccncc3)c3ccccc32)cc1,48.4%,37.5%,1.27% (active),11.2%,19.5%,17.5%,52.8%,29.1%
COc1cc(Nc2ncccc2C(=O)NCc2cn(Cc3cccc(Oc4ccccc4)c3)nn2)cc(OC)c1,50.3%,43.8%,-15.3% (active),31.4%,18.3%,19.5%,55%,16.7%
C=C1CCC2C3(C)COC(c4ccccc4)OC3CCC2(C)C1/C=C/C1=CCOC1=O (stereo not drawn),72.2%,-18.3% (active),31.4%,25.6%,31.8%,8% (active),111%,28.7%
Cc1csc(NC(c2ccc(Br)cc2)c2c(C)nc3ccccn23)n1 (stereo not drawn),75.6%,90.7%,97.7%,88.1%,83.3%,59.8%,117%,97.7%
COC(=O)[C@]12CC[C@@H](C)[C@H](C)[C@@H]1C1=CC[C@@H]3[C@@]4(C)C(C=O)=C[C@@](C)(COC(=O)c5ccco5)[C@@H]4[C@H](O)C[C@@]3(C)[C@]1(C)CC2,13.4%,-3.09% (active),-57.4% (active),-55.7% (active),-19.2% (active),-75.8% (active),-84.8% (active),-56.8% (active)
O=[N+]([O-])c1ccc(-c2cn(-c3ccccc3)c(-c3ccccc3)n2)cc1,65.9%,96%,100%,95%,74.4%,87.1%,104%,94.4%
O=[N+]([O-])c1cnc(Sc2ccncn2)s1,-13.9% (active),103%,27.2%,-80.9% (active),31.5%,-48.5% (active),6.85% (active),75.9%
O=C(CSc1nc2ccccc2[nH]1)Nc1ccc(-c2nc3ccccc3s2)c(Cl)c1,-12.7% (active),47.4%,13.2%,22.1%,6.26% (active),-90.2% (active),95.3%,
COc1ccc(-n2c(=S)sc3c(Cl)nc(C)nc32)c(OC)c1,51.3%,90.8%,30.9%,45.4%,13.8%,0.658% (active),35.4%,25.4%
